Bioassay records: PubChem, National Center for Advancing Translational Sciences (NCATS)
AmpC inh detg: blocks E. coli AmpC beta-lactamase in detergent assay; P00811; AmpC hydrolysis of nitrocefin, absorbance 480 nm, 0.01% Triton; Potency, µM (top dose mostly 114 µM), for inactives: at the highest dose activity change, negative = inhibition, hits mostly inhibitors; hit rate 0.041% among 370,000; AID 485294;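 also: 0% = no-compound wells and -100% = no-enzyme wells; nearly all actives have a fitted effect of over 25% in size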
Target sequence (P00811 whole entry, looked up): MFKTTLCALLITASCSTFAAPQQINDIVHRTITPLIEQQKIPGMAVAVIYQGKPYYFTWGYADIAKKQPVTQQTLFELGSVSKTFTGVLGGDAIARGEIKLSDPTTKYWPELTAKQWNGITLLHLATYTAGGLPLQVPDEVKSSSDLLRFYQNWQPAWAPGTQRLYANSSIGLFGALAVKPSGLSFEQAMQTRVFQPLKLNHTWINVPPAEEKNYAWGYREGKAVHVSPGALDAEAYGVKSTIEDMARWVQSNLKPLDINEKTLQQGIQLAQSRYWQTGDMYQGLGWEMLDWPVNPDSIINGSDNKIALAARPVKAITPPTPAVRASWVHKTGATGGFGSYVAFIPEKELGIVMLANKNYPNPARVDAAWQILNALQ
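20 mM phosphate pH 7.0 + 0.01% (detergent screen) or 0.0001% Triton X-100; 5.3 nM AmpC reagent; cpd preinc 15 min RT; nitrocefin (800 uM stock) to start; A480 q20 s × 4 min; Activity was normalised to no-enzyme and no-compound control wells.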
Pf growth 96h: P. falciparum growth inhibition at 96 hour, primary screen for plastid delayed-death inhibitors; P. falciparum luciferase reporter growth, 96 h; Potency, µM (highest dose often 28.7 µM), for inactives: at the highest dose activity change, negative = inhibition, actives largely listed as inhibitors; hit rate 6.9% among 320,000
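Luminescence readout: decreased luciferase signal marks inhibited growth of reporter-expressing P. falciparum in infected red cells (2% hematocrit, 0.05% parasitemia final), exposed to compound two generations (96 h, 37 C, 5% CO2).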
AMA1-RON2 inh: disrupts binding of P. falciparum AMA1 to RON2 | AlphaScreen AMA1-biotinylated RON2 peptide binding | Potency, µM (titrated, usually from 58.2 µM), for inactives: at the highest dose activity change, negative = inhibition, hits mostly inhibitors | hit rate 0.2% among 360,000;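 also: 0% = vehicle wells and -100% = peptide control; nearly all actives have a fitted effect of over 45% in size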
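AMA1 (3D7) with his tag at 25 nM final met compounds first, then biotinylated RON2 peptide at 25 nM; detection used donor plus acceptor beads, 10 µg/mL apiece, read by AlphaScreen after 30 min at room temperature.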
HCV inhibitor: blocks hepatitis C virus; Huh7.5.1 HCVcc-Cre infection, luciferase reporter, 44 h; Potency, µM (highest dose often 41.8 µM), without a hit: at the highest dose activity change, negative = inhibition, actives largely listed as inhibitors; hit rate 3.4% among 340,000
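Reporter virus HCVcc-Cre (~0.5 moi) infects cells exposed to compound; seeding density 1,000 cells/well with 4 h settling beforehand. Luminescence, 15 sec read, taken 44 h post-infection following a 15 min RT substrate incubation.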
Pf growth 48h: inhibits P. falciparum growth in the first generation, 48 h | P. falciparum luciferase growth in erythrocytes, 48 h | Potency, µM (top dose mostly 28.7 µM), inactives show top-dose activity change, negative = inhibition, usual class: inhibitors | hit rate 5.9% among 310,000
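Firefly luciferase activity from engineered P. falciparum reports growth; inhibitors lower the luminescent signal. Cultures contained 2% hematocrit erythrocytes at 0.1% final parasitemia.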
AmpC inh no detg: blocks E. coli AmpC beta-lactamase in detergent-free assay | P00811 | AmpC nitrocefin hydrolysis, absorbance 480 nm, 0.0001% Triton | Potency, µM (doses to about 57.1 µM), inactives show top-dose activity change, negative = inhibition, actives largely listed as inhibitors | hit rate 0.52% among 330,000 | AID 485341;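 also: plate controls were no compound for no effect and no enzyme for full effect; nearly all actives have a fitted effect of over 20% in size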
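20 mM phosphate pH 7.0 + 0.01% (detergent screen) or 0.0001% Triton X-100; 5.3 nM AmpC reagent; cpd preinc 15 min RT; nitrocefin (800 uM stock) to start; A480 q20 s × 4 min; Activity was normalised to no-enzyme and no-compound control wells.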
An asterisk follows results filed as active; i = inactive; ? = inconclusive; · = no result shown. In the library only some 11% were active in any assay of this set; here they are far more common. Calls follow the shape of the dose curve; as a rule, active = well fitted curve in the direction sought with a large enough effect; inconclusive = small, poorly fitted or top-dose-only effect, or another doubt; inactive = no such curve, though single readings can be large; an effect the other way counts as inactive or inconclusive. Unless noted, % is scaled to controls: 0 for no effect and ±100 for the full control effect; potency is read from the fitted curve at half-maximal effect.

SMILES	AmpC inh detg	Pf growth 96h	AMA1-RON2 inh	HCV inhibitor	Pf growth 48h	AmpC inh no detg
COc1ccc(CNC(=S)Nc2cccc(C)c2)cc1	-13%	-24%	6%	-19%	·	-28%
Cc1ccc(Nc2ncnc(N)n2)cc1C	-7%	4.1µM*	2%	19%	-44%	-7%
O=C(Nc1nc(-c2cccs2)cs1)c1ccco1	1%	249%	11%	?	423%	-49%
Cc1cccc2nc(-c3cccc(NS(=O)(=O)c4ccccc4)c3)cn12	3%	·	·	·	·	·
COc1ccc(N2CCN(C(=O)c3cc(S(=O)(=O)N4CCCCCC4)cn3C)CC2)cc1	24%	·	·	·	·	·
CSC1=N/C(=C/c2cccnc2)C(=O)N1Cc1ccc(Cl)cc1	5%	?	75%	-15%	6.6µM*	-26%
O=S(=O)(NCCc1ccccc1)c1ccc(N2CCCCS2(=O)=O)cc1	3%	·	·	·	·	·
CC(=NCC1CCCO1)c1c(O)n(C)c(=O)n(C)c1=O (centres undefined)	?	15µM*	-4%	13%	3%	-17%
COc1ccc2c(ccc[n+]2[O-])c1	·	·	-1%	15%	·	·
O=C(Cn1ncc2c(Cl)cccc21)NCc1cccc(Cl)c1	-5%	·	·	·	·	·
CC(C)(C)C(=O)OCc1cc(=O)n2nc(C3CCCCC3)sc2n1	5%	·	·	·	·	·
COCCn1c(C)cc(/C=C(\C#N)C(=O)OCC(=O)N(C)c2c(N)n(Cc3ccccc3)c(=O)[nH]c2=O)c1C	?	13µM*	-17%	14%	?	113%
Cc1ccc(-n2c3c(c(=O)[nH]c2=O)C(NC(=O)c2ccccc2F)(C(F)(F)F)C(=O)N3)cc1C (centres undefined)	-2%	·	·	·	·	·
Cn1c2ccccc2c(=O)c2c(=O)n(-c3ccc(F)cc3)c(-c3cccs3)nc21	-5%	5.2µM*	?	-13%	?	-27%
COc1ccccc1C(CNC(=O)c1ccc(NS(=O)(=O)c2ccc3c(c2)OCCO3)cc1)N(C)C (centres undefined)	7%	12µM*	-10%	-8%	?	-59%
COC(=O)c1ccc(CSc2nc3c([nH]c4ccccc43)c(=O)n2-c2ccc(F)cc2)o1	-4%	·	·	·	·	·
COc1ccc(OC)c(CCNc2ncnc3onc(-c4ccc(F)cc4)c23)c1	3%	·	·	·	·	·
Clc1ccc2[nH]c3c(NCCN4CCOCC4)ncnc3c2c1	3%	30%	-5%	?	3.7µM*	-41%
CCc1ccc(NC(=O)CSC2=Nc3ccccc3C3=NC(CCC(=O)NCc4ccco4)C(=O)N23)cc1 (centres undefined)	0%	·	·	·	·	·
COc1ccc(CCNC(=O)CSc2nnc(-c3ccccc3)c3ccccc23)cc1OC	-10%	?	-6%	-3%	?	52%
COc1cc(C)ccc1OCCSc1nnc(-c2ccc(C)cc2)o1	3%	·	·	·	·	·
COC(=O)C[C@H](NC(=O)Cn1cc(C)c(=O)[nH]c1=O)C(=O)OC	·	·	-3%	5%	·	·
CCCCn1c(CNC(=O)c2cccs2)nc2ccccc21	?	2.1µM*	13%	-15%	5.2µM*	1%
CC1=CC(C)C2COC(c3ccc[n+](C)c3)C1C2C (centres undefined)	-10%	?	0%	34%	15µM*	-4%
Cc1ccc(CN(C(=O)c2ccccc2Br)C2CCS(=O)(=O)C2)o1 (centres undefined)	16%	·	·	·	·	·
SMILES	AmpC inh detg	Pf growth 96h	AMA1-RON2 inh	HCV inhibitor	Pf growth 48h	AmpC inh no detg
O=C(N/N=C/c1ccc(OC(=O)c2cccs2)cc1)c1ccccn1	?	-30%	26%	11%	56%	-16%
Cc1ccc(-n2c(=O)c3c(cnn3C)n(CC(=O)Nc3cccc(C)c3)c2=O)cc1	-2%	·	·	·	·	·
O=c1c2ccccc2nc(SCc2ccc(F)cc2Cl)n1CCCN1CCOCC1	10%	?	-22%	10µM*	?	133%
C/C(=N\Nc1cccc2cccnc12)c1ccccn1	-9%	i	25%	6.3µM*	i	-4%
COc1ccc(N2CCN(C(=O)c3c(C)oc4ncn(CC(C)C)c(=O)c34)CC2)cc1	14%	·	·	·	·	·
Cc1c(CCOC(=O)c2ccc(Cl)cc2Cl)sc[n+]1CC(=O)c1ccc(Br)cc1	·	·	42%	14µM*	·	160%
COc1ccc(CC(=O)Nc2ccc(S(=O)(=O)N(C)C3CCN(C)CC3)cc2)cc1	-9%	?	3%	0%	?	-12%
Cc1cc(NC(=O)C2CCN(S(=O)(=O)c3ccc(Br)s3)CC2)ccc1Br	-7%	·	·	·	·	·
Cc1cccn2c(=O)c3cc(C#N)c(=O)n(-c4nnc(SCc5ccc(Cl)cc5)s4)c3nc12	0%	·	·	·	·	·
COc1ccc(-n2ccn3c(CC(C)(C)CC(=O)O)nnc3c2=O)cc1	1%	·	·	·	·	·
O=c1ccc(-c2ccc(S(=O)(=O)NCC3CCN(Cc4cccc(F)c4)CC3)s2)n[nH]1	-1%	?	10%	-16%	5.2µM*	14%
Cc1cc(N2CCCC(C(=O)Nc3cccc(Cl)c3)C2)n2ncnc2n1 (centres undefined)	5%	15µM*	-9%	-15%	-2%	62%
COc1cc(NC(=O)c2noc3c2CCC3)c(OC)cc1Cl	4%	462%	?	?	2.6µM*	-24%
O=C(c1ccc2ccccc2c1)C1CCCN(C(=O)c2cccnc2)C1 (centres undefined)	-2%	-8%	-13%	5%	4%	70%
COc1ccc([C@H]2[C@H](C(=O)OC(C)(C)C)N3N=Cc4ccccc4C3C23C(=O)c2ccccc2C3=O)c(OC)c1 (some centres undefined)	-12%	1µM*	-26%	1%	2.9µM*	18%
CCOC(=O)c1oc2ccc(S(=O)(=O)N3CCOCC3)cc2c1C	-13%	1.9µM*	7%	4%	-3%	-4%
O=C(N/N=C/c1ccc(Sc2ccccn2)o1)c1cccc([N+](=O)[O-])c1	?	?	8%	-5%	-18%	10µM*
Nc1ncnc2c1ncn2[C@@H]1O[C@H](CNCc2ccc(OCC(=O)Nc3ccccn3)cc2)[C@@H](O)[C@H]1O	·	·	-3%	11%	·	-25%
CCCCN(CCCC)c1nc(-c2ccncc2)nc2ccccc12	3%	?	17%	0%	?	-19%
